For part of these data: Potency and affinity values are given separately. Activity calls are given as the source filed them. Unless noted, the rule behind the calls is not given here.
How the values were obtained:
[1] = antimalarial activity against Dd2 strain (AID 2302;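 active = growth inhibition above 50% at the single 2 µM test dose, taken to imply half-maximal potency below 2 µM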;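 note: 0% = DMSO untreated growth and 100% = chloroquine plus artemisinin killed control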); settings: P. falciparum Dd2 in RBCs, LDH growth readout, 72 h; at 2 µM; active compounds read high
[2] = HepG2 cytotoxicity, primary screen, cytotoxicity control for P. falciparum antimalarial project, cell-based, ATP luminescence (AID 2303;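 active = inhibition above 50%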;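 note: 0% = DMSO wells and 100% = digitonin-killed cells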); settings: HepG2 viability, 24-48 h, at 10 µM, active compounds read high
[3] = target: L-lactate dehydrogenase (Plasmodium falciparum (isolate CDC / Honduras)) (UniProt Q27743); assay: PfLDH activity inhibition – cell lysate, 3D7 strain, counter-screen for P. falciparum growth inhibition project (AID 2304);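 note: 0% = vehicle and 100% = reference inhibitor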; settings: P. falciparum 3D7 crude extract, LDH APAD/NBT absorbance; at 2 µM; active compounds read high
Sequence of L-lactate dehydrogenase (Plasmodium falciparum (isolate CDC / Honduras)) (Q27743 whole entry, looked up): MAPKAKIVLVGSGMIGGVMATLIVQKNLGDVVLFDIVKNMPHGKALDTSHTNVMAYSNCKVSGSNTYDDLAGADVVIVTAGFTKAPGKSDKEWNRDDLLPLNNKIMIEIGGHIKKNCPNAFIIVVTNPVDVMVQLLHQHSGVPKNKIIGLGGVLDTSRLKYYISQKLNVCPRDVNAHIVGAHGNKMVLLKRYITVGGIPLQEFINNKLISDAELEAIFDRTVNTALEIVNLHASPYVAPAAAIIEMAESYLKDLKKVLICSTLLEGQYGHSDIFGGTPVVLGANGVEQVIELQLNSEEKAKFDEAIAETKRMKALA

[4] = inhibition of 3D7 malaria parasite growth – strain 3D7 (AID 2306);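 note: 0% = DMSO wells and 100% = chloroquine plus artemisinin control wells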; settings: P. falciparum 3D7 erythrocytic growth, LDH absorbance, 72 h; at 2 µM; active compounds read high
[5] = target: Calcium-dependent protein kinase 1 (Plasmodium falciparum (isolate 3D7)) (UniProt P62344); assay: PfCDPK1 kinase inhibitors, biochemical, TCAMS library (AID 1159585; cut-off not given, nearly all actives have IC50 up to about 0.98 µM;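 note: inhibitors leave more ATP so luminescence rises with inhibition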); settings: recombinant PfCDPK1, Kinase-Glo ATP depletion luminescence
Sequence of Calcium-dependent protein kinase 1 (Plasmodium falciparum (isolate 3D7)) (P62344 whole entry, looked up): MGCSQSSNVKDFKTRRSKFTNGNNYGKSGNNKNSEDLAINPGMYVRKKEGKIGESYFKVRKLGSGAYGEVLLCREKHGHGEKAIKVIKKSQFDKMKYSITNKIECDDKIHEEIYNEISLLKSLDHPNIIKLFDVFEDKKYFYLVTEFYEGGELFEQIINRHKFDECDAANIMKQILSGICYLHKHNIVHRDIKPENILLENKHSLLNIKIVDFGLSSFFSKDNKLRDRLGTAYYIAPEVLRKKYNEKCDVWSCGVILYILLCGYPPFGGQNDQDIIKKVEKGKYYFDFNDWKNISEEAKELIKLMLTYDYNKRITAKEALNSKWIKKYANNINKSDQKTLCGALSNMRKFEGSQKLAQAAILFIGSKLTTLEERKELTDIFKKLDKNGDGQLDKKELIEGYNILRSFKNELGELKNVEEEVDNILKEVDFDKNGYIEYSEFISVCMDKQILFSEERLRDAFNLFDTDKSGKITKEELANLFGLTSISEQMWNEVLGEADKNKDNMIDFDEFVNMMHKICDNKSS

[6] = target: Plasmodium falciparum protein kinase 6 (PK6, PF3D7_1337100) (UniProt Q8IDW1); assay: PfPK6 kinase inhibitors, biochemical, TCAMS library (AID 1159586); settings: recombinant PfPK6, Kinase-Glo ATP depletion luminescence
Sequence of Plasmodium falciparum protein kinase 6 (PK6, PF3D7_1337100) (Q8IDW1 1-305): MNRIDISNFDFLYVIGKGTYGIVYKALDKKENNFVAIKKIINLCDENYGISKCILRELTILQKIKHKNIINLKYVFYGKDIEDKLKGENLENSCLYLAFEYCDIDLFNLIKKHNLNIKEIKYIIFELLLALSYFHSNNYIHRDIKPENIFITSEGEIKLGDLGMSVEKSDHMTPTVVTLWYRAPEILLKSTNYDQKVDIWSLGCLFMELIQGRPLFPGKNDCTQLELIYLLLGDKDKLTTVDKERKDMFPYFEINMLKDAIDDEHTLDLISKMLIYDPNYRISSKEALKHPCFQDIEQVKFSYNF

[7] = target: Protein kinase 7 (PK7), Plasmodium falciparum 3D7 (PF3D7_0213400) (UniProt Q7YTF7); assay: inhibition of Plasmodium PK7 catalytic activity – biochemical, TCAMS antimalarial set, Kinase-Glo luminescence (AID 1159587); settings: recombinant PfPK7, Kinase-Glo ATP depletion luminescence
Sequence of Protein kinase 7 (PK7), Plasmodium falciparum 3D7 (PF3D7_0213400) (Q7YTF7 1-343): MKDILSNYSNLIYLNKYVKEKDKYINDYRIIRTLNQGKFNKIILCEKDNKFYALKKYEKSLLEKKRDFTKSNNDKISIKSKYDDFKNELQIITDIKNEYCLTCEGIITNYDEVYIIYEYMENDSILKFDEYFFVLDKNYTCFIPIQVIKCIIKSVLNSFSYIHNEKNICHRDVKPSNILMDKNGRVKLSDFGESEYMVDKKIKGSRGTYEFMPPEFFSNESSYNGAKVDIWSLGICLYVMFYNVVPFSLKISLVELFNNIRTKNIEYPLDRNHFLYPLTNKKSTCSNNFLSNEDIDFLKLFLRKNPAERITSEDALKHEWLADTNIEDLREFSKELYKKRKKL

[8] = target: Calcium-dependent protein kinase 4 (Plasmodium falciparum (isolate 3D7)) (UniProt Q8IBS5); assay: PfCDPK4 kinase inhibitors, biochemical, TCAMS library (AID 1159588; cut-off not given, nearly all actives have IC50 up to about 0.91 µM); settings: recombinant PfCDPK4, Kinase-Glo ATP depletion luminescence
Sequence of Calcium-dependent protein kinase 4 (Plasmodium falciparum (isolate 3D7)) (Q8IBS5 whole entry, looked up): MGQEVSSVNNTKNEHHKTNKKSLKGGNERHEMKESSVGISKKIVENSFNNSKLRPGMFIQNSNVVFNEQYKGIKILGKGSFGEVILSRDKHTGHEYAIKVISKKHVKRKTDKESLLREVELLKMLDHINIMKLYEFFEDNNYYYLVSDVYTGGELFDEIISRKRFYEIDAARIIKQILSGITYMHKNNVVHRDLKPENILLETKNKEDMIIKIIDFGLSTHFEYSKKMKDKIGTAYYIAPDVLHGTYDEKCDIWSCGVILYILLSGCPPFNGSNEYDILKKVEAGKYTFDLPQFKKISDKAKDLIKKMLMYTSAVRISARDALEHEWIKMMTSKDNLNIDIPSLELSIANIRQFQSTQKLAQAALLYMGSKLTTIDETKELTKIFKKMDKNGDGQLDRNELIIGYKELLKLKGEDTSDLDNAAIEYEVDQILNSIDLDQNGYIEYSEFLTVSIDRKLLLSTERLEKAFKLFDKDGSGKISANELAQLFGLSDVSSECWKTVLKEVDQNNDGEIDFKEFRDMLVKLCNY

O=S(=O)(Nc1ccc(CCN2CCC(N3CCCCC3)CC2)cc1)c1cccc2cccnc12
active: growth inhibition [4] 101%
inactive: growth inhibition [1] 45% | inhibition [2] 14% | inhibition [3] -3% | outcome [5] | outcome [6] | outcome [7] | outcome [8]

CC(=O)Nc1nc(C(=O)Nc2cccc(-c3ccc(-c4nc5ccccc5[nH]4)cc3)c2)cs1
active: growth inhibition [1] 60% | inhibition [2] 88% | growth inhibition [4] 101%
inactive: inhibition [3] -2% | outcome [5] | outcome [6] | outcome [7] | outcome [8]

CSc1ccccc1NC(=S)NC1CCN(CCCCCNC(=O)/C=C/c2ccc(Cl)c(Cl)c2)CC1
active: growth inhibition [4] 98%
inactive: growth inhibition [1] 27% | inhibition [2] 19% | inhibition [3] 4% | outcome [5] | outcome [6] | outcome [7] | outcome [8]

Cc1cc(N[C@@H](CC(C)C)C(=O)Nc2ccccc2)nc(NCc2ccccc2C)n1
active: growth inhibition [1] 81% | growth inhibition [4] 101%
inactive: inhibition [2] 21% | inhibition [3] 4% | outcome [5] | outcome [6] | outcome [7] | outcome [8]

CN(C)CCOc1ccc2[nH]c(-c3cccc(OCc4ccccc4)c3)nc2c1C#N
inactive: inhibition [2] 48% | inhibition [3] -5% | outcome [5] | outcome [6] | outcome [7] | outcome [8]
active: growth inhibition [1] 86% | growth inhibition [4] 100%

CCCc1cc(Cc2cnc(N)nc2N)ccc1OCCCCCC(=O)O
inactive: growth inhibition [1] -2% | inhibition [2] 3% | inhibition [3] 1% | outcome [5] | outcome [6] | outcome [7] | outcome [8]
active: growth inhibition [4] 97%

C=CCOc1cccc2c1CCN(CCN1CCC(NC(=O)c3ccc(-c4ccc(Cl)cc4)cc3)CC1)C2
inactive: growth inhibition [1] 22% | inhibition [2] 35% | inhibition [3] -2% | outcome [5] | outcome [6] | outcome [7] | outcome [8]
active: growth inhibition [4] 93%

Fc1cccc(COc2ccc(Nc3ncnc4sc(C#CCNC5CCCC5)cc34)cc2Cl)c1
active: growth inhibition [1] 78% | growth inhibition [4] 100%
inactive: inhibition [2] 3% | inhibition [3] 3% | outcome [5] | outcome [6] | outcome [7] | outcome [8]

COc1ccc2c(c1)Nc1ccc(Cl)cc1C2N (configuration not stated)
inactive: inhibition [2] 16% | inhibition [3] 3% | outcome [5] | outcome [6] | outcome [7] | outcome [8]
active: growth inhibition [1] 99% | growth inhibition [4] 101%

O=C(Nc1cccc(-c2cccc(-c3nc4ccc(F)cc4[nH]3)c2)c1)Nc1ccc(F)c(F)c1F
inactive: inhibition [3] 4% | outcome [5] | outcome [6] | outcome [7] | outcome [8]
active: growth inhibition [1] 100% | inhibition [2] 83% | growth inhibition [4] 100%

COc1ccc2nccc([C@@H](O)CN3CCC(NCCNc4ccccn4)CC3)c2c1
active: growth inhibition [4] 101%
inactive: growth inhibition [1] 14% | inhibition [2] 18% | inhibition [3] -4% | outcome [5] | outcome [6] | outcome [7] | outcome [8]

CS(=O)(=O)Nc1ccc(OCCCCCCOc2ccc(NS(C)(=O)=O)cc2)cc1
active: growth inhibition [1] 82% | growth inhibition [4] 93%
inactive: inhibition [2] 3% | inhibition [3] 4% | outcome [5] | outcome [6] | outcome [7] | outcome [8]

Cc1cccc2[nH]c(-c3cccc(-c4cccc(NC(=O)c5cn(C)c(=O)n5C)c4)c3)nc12
inactive: inhibition [2] 5% | inhibition [3] -5% | outcome [5] | outcome [6] | outcome [7] | outcome [8]
active: growth inhibition [1] 80% | growth inhibition [4] 99%

COc1ccc2nccc([C@@H](O)CN3CCC(NC(=O)Cn4nc(-c5ccc(C(F)(F)F)cc5)ccc4=O)CC3)c2c1
inactive: inhibition [2] 12% | inhibition [3] -3% | outcome [5] | outcome [6] | outcome [7] | outcome [8]
active: growth inhibition [1] 90% | growth inhibition [4] 100%

COc1ccc(NC(=O)c2ccc(-c3nc(-c4ccc(Cl)cc4)cs3)cc2)cc1N1CCN(C)CC1
inactive: growth inhibition [1] 34% | inhibition [2] 30% | inhibition [3] 0% | outcome [5] | outcome [6] | outcome [7] | outcome [8]
active: growth inhibition [4] 91%

COc1cc2nccc(Nc3ccc(OCc4ccc(NC(C)=O)cc4)cc3)c2cc1OC
inactive: inhibition [2] 24% | inhibition [3] 3% | outcome [5] | outcome [6] | outcome [7] | outcome [8]
active: growth inhibition [1] 95% | growth inhibition [4] 101%

COc1ccc(CCn2c(C3CCCCC3)nc3oc4ccccc4c(=O)c3c2=O)cc1
inactive: inhibition [2] 12% | inhibition [3] -2% | outcome [5] | outcome [6] | outcome [7] | outcome [8]
active: growth inhibition [1] 66% | growth inhibition [4] 91%

Cc1ccnc2nc(C(=O)Nc3cc(C(F)(F)F)ccc3N3CCCCC3)nn12
inactive: inhibition [2] 7% | inhibition [3] -5% | outcome [5] | outcome [6] | outcome [7] | outcome [8]
active: growth inhibition [1] 94% | growth inhibition [4] 96%

CN(CCCNc1ccc(C(=O)Nc2ccc(C(F)(F)F)cc2)cc1[N+](=O)[O-])Cc1ccccc1
active: growth inhibition [4] 100%
inactive: growth inhibition [1] 48% | inhibition [2] 25% | inhibition [3] -9% | outcome [5] | outcome [6] | outcome [7] | outcome [8]

CCc1c[nH]c2c(N3CCCC3=O)cc(C(=O)N[C@@H](Cc3ccccc3)[C@H](O)CNC3CCCCC3)cc12
inactive: inhibition [2] 12% | inhibition [3] -1% | outcome [5] | outcome [6] | outcome [7] | outcome [8]
active: growth inhibition [1] 98% | growth inhibition [4] 100%

O=C(Nc1cccc(CN2CCN(C(=O)c3ccccc3)CC2)c1)c1cccs1
active: growth inhibition [1] 97% | growth inhibition [4] 95%
inactive: inhibition [2] 15% | inhibition [3] 1% | outcome [5] | outcome [6] | outcome [7] | outcome [8]

Nc1c2ccccc2nc2ccc(-c3ccccc3)cc12
inactive: inhibition [3] 2% | outcome [5] | outcome [6] | outcome [7] | outcome [8]
active: growth inhibition [1] 99% | inhibition [2] 100% | growth inhibition [4] 101%

CCCNC[C@@H](O)[C@H](Cc1ccccc1)NC(=O)c1cc2c3c(c1)c(CC)cn3CCS(=O)(=O)N2C
inactive: inhibition [2] -4% | inhibition [3] 2% | outcome [5] | outcome [6] | outcome [7] | outcome [8]
active: growth inhibition [1] 98% | growth inhibition [4] 97%

NC1=NC(=O)C(=Cc2cn(-c3ccccc3)nc2-c2cccc(S(=O)(=O)N3CCCC3)c2)S1
inactive: inhibition [2] -4% | inhibition [3] 3% | outcome [5] | outcome [6] | outcome [7] | outcome [8]
active: growth inhibition [1] 68% | growth inhibition [4] 85%

COc1cccc(NC(=O)Nc2cc(-c3ccc4[nH]ncc4c3)cc3c2CNC3=O)c1
active: growth inhibition [1] 100% | growth inhibition [4] 98%
inactive: inhibition [2] 3% | inhibition [3] 5% | outcome [5] | outcome [6] | outcome [7] | outcome [8]

CCCC(=O)NC(c1cccs1)c1cc(Cl)c2cccnc2c1O (configuration not stated)
active: growth inhibition [1] 61% | inhibition [2] 51% | growth inhibition [4] 87%
inactive: inhibition [3] -4% | outcome [5] | outcome [6] | outcome [7] | outcome [8]

O=S(=O)(c1ccc(Cl)cc1Cl)N1CCCCC(c2ccc(C(F)(F)F)cc2)=N1
active: growth inhibition [1] 99% | growth inhibition [4] 100%
inactive: inhibition [2] 10% | inhibition [3] 4% | outcome [5] | outcome [6] | outcome [7] | outcome [8]

CN(C)c1ccc(N=C2N=C(Nc3ccc(N(C)C)cc3)c3ccccc32)cc1
inactive: growth inhibition [1] 20% | inhibition [2] 23% | inhibition [3] -5% | outcome [5] | outcome [6] | outcome [7] | outcome [8]
active: growth inhibition [4] 93%

C=CCc1cc(Cc2cnc(N)nc2N)cc(CCC)c1OC
inactive: growth inhibition [1] 1% | inhibition [2] 3% | inhibition [3] 0% | outcome [5] | outcome [6] | outcome [7] | outcome [8]
active: growth inhibition [4] 83%

CCc1ccc(CN2CCC(CNC(=O)c3cc(-c4cccc(F)c4)cs3)C2)cc1 (configuration not stated)
inactive: growth inhibition [1] 4% | inhibition [2] 23% | inhibition [3] 2% | outcome [5] | outcome [6] | outcome [7] | outcome [8]
active: growth inhibition [4] 84%

Cc1cc(N[C@@H](Cc2ccccc2)C(=O)NCc2cccc(F)c2)nc(NCc2ccccc2C)n1
active: growth inhibition [1] 75% | growth inhibition [4] 100%
inactive: inhibition [2] 6% | inhibition [3] 0% | outcome [5] | outcome [6] | outcome [7] | outcome [8]

CN1CCN(CC(=O)Nc2cccc(-c3ccc(-c4nc5ccc(C(F)(F)F)cc5[nH]4)cc3)c2)CC1
inactive: inhibition [2] 37% | inhibition [3] -3% | outcome [5] | outcome [6] | outcome [7] | outcome [8]
active: growth inhibition [1] 94% | growth inhibition [4] 102%

NC(N)=Nc1nc(-c2ccc(NCc3ccc(CNc4cccc(-c5csc(N=C(N)N)n5)c4)cc3)cc2)cs1
active: growth inhibition [1] 99% | growth inhibition [4] 102%
inactive: inhibition [2] 11% | inhibition [3] 0% | outcome [5] | outcome [6] | outcome [7] | outcome [8]

CCc1cn(CCS(C)(=O)=O)c2ccc(C(=O)N[C@@H](Cc3ccccc3)[C@H](O)CNC(C)(C)CCCC(C)C)cc12
inactive: inhibition [2] 16% | inhibition [3] -7% | outcome [5] | outcome [6] | outcome [7] | outcome [8]
active: growth inhibition [1] 96% | growth inhibition [4] 87%

CN(C)CCOc1cc(NC(=O)Nc2ccc(-c3ccncc3)c3ccccc23)ccc1I
inactive: growth inhibition [1] 46% | inhibition [2] 35% | inhibition [3] -3% | outcome [5] | outcome [6] | outcome [7] | outcome [8]
active: growth inhibition [4] 97%

O=C(/C=C/c1ccc(Cl)c(Cl)c1)N1CCC(CCN2CCC(c3c[nH]c4cc5c(cc34)OCO5)CC2)CC1
inactive: inhibition [2] 46% | inhibition [3] -4% | outcome [5] | outcome [6] | outcome [7] | outcome [8]
active: growth inhibition [1] 65% | growth inhibition [4] 99%

Cc1cc(F)ccc1N(c1nc(-c2cc(Cl)ccc2Cl)cs1)C1CCNC1 (configuration not stated)
inactive: growth inhibition [1] 3% | inhibition [2] 19% | inhibition [3] 0% | outcome [5] | outcome [6] | outcome [7] | outcome [8]
active: growth inhibition [4] 99%

Cc1nn(CCOC(=O)NC(NCC2COc3ccccc3O2)C(Cl)(Cl)Cl)cc1[N+](=O)[O-] (configuration not stated)
inactive: inhibition [2] -9% | inhibition [3] 2% | outcome [5] | outcome [6] | outcome [7] | outcome [8]
active: growth inhibition [1] 99% | growth inhibition [4] 99%

CC(C)c1ccc(CN2CCCCC(NC(=O)c3cc(-c4ccccc4F)cs3)C2)cc1 (configuration not stated)
inactive: inhibition [2] 18% | inhibition [3] -2% | outcome [5] | outcome [6] | outcome [7] | outcome [8]
active: growth inhibition [1] 84% | growth inhibition [4] 99%
